# Laboratory results taken from PubChem BioAssay (NCI).
# About 79,000 compounds went through this panel and 15% of them were active in at least one assay; those are over-represented in the sample as a whole. A number with no mark means an inactive call. Active and inactive are the calls of the source. Rule as the data show it: active = growth inhibition above about 70%; inactive = the rest.
# Test: NCI Yeast Anticancer Drug Screen. Data for the mlh1 rad18 strain (AID 175)
# Settings: S. cerevisiae mlh1 rad18 strain growth inhibition; at 50.0 µM; hits give high values
# In short: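 Inhibition values reflect reduced growth of mutant yeast versus vehicle-treated controls following compound exposure; the mutations affect DNA damage repair.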
row,Structure (SMILES),growth inhibition
1,Nc1ccccc1C(=O)Nc1ccccn1,-6.25%
2,O=C(NC(=O)c1c(Cl)nc2sccn12)Nc1ccc(Cl)cc1,-23.9%
3,CCOC(=O)C(CCc1ccc([N+](=O)[O-])cc1)(CCc1ccc([N+](=O)[O-])cc1)C(=O)OCC,6.15%
4,CCOC(=O)CCCCCCCCCC[N+](CC)(CC)CC(=O)c1ccc(NC(C)=O)cc1,-0.1%
5,Cc1cccc(C)c1NC(=O)C1C(=O)N(c2c(C)cccc2C)C(=O)/C1=N\NC(N)=S (stereo not given),-34.9%
6,CCN(CC)C(=O)C(C(=O)OC)c1ccccc1 (stereo not given),7.1%
7,CC(=O)C(Cc1cccc([N+](=O)[O-])c1)Cc1cccc([N+](=O)[O-])c1,-9.45%
8,c1ccc(-n2nnnc2-c2nnnn2-c2ccccc2)cc1,-11%
9,COc1ccc(OC)c(NC(=O)CCC/C(CC(=O)c2ccc(O)c(OC)c2)=N\Nc2ccc([N+](=O)[O-])cc2)c1,-25.6%
10,COC(=O)C1c2ccccc2CC(=O)N1N (stereo not given),9.15%
11,C=C1C(C2(C)C=CC(=O)OC3(C)COC(=O)CC32)C(OC=O)C(OC(=O)C(O)C(C)CC)C2(C)C(c3ccoc3)CC(OC(C)=O)C12O (stereo not given),-21.4%
12,O=C1OC(=O)c2c1ccc1ccccc21,14.8%
13,Cn1c(N)c(N=Cc2ccc(Cl)cc2)c(=O)n(C)c1=O,-7.4%
14,COC(=O)c1cc(-c2ccc3ccccc3c2)[nH]c(=O)c1C#N,67.3%
15,CC1=NN(c2ccccc2)C(=O)/C1=C(\[O-])c1ccccc1.CC1=NN(c2ccccc2)C(=O)/C1=C(\[O-])c1ccccc1.CC1=NN(c2ccccc2)C(=O)/C1=C(\[O-])c1ccccc1.[Fe+3],4.45%
16,O=C1C(Br)=C(Br)C(=O)C2=C1C1c3ccccc3C2c2ccccc21,97.8% (active)
17,O=C(O)Cc1ccc2ccccc2c1,48%
18,O=c1[nH]c2cc(Br)c(Br)cc2c2ccc(Br)cc12,5.15%
19,O=C(C[n+]1cccc(CO)c1)c1ccc(-c2ccc(C(=O)C[n+]3cccc(CO)c3)cc2)cc1,11.7%
20,O=C(O)C(c1ccc(-c2ccccc2)cc1)C1CCCCC1 (stereo not given),40.5%

row,Structure (SMILES),growth inhibition
1,COC(=O)/C=C(/C=C1/C(C#N)=C(N)N(c2ccc(Cl)cc2)C1(C)/C(=C/C(=O)OC)C(=O)OC)C(=O)OC (stereo not given),10.7%
2,COc1cccc(Oc2cccc[n+]2CC(C)=O)c1,1.15%
3,CCOC(=O)C1=C(Nc2ccc(F)cc2)C(=O)N(C(C)(C)C)C1,21.6%
4,CCNc1ccc(C)cc1,33.5%
5,Cc1cc(O)c(/C=N/c2nc(-c3ccc([N+](=O)[O-])cc3)cs2)c(=O)o1,74.1% (active)
6,Nc1ccc(S(=O)(=O)Nc2ccccn2)cc1,-17.4%
7,O=C(Cc1csc(N=Nc2c(O)[nH]c3ccccc23)n1)Nc1ccccc1,10.9%
8,Cc1ccc(S(=O)(=O)Cc2c(C)cc(C)cc2C)cc1,1.15%
9,O=C1Nc2ccccc2C1O (stereo not given),-4.2%
10,COC(=O)C1(OC)C(=O)NC2=C1C(=O)c1ccccc1C2=O (stereo not given),4.8%
11,O=C(Nc1ccc(Cl)c(Cl)c1)Oc1ccc(-c2ccccc2)cc1,95.7% (active)
12,COc1cc(/C=N/NC(N)=S)cc(OC)c1,-11.8%
13,CC(C)=NNC(=O)COCC(=O)NN=C(C)C,1.35%
14,O=S(=O)(Cl)c1cccc2c(S(=O)(=O)Cl)cccc12,16.2%
15,COc1cc(Br)c(CC2c3cc(OC)c(OC)cc3CCN2C)cc1OC (stereo not given),-13.4%
16,COc1ccc(C(=O)Nc2ccn(CCOC(=O)c3ccc(OC)cc3)c(=O)n2)cc1,-3.55%
17,CC(N=C(N)N)C(=O)O (stereo not given),14%
18,CN1CCC(=O)C(c2ccccc2)(c2ccccc2)CC1,-26.7%
19,CC1(C)C(=O)OC(n2ccc(=O)[nH]c2=O)C1=O (stereo not given),12.7%
20,Fc1ccccc1C1CC(c2ccc3ccccc3c2)=Nc2ccccc2S1 (stereo not given),34.4%
